Experimental data published in publication PMC7862700, “An all-to-all approach to the identification of sequence-specific readers for epigenetic DNA modifications on cytosine”.

Columns and labels:
Test in all cases: DAPPL (digital affinity profiling via proximity ligation, sequencing); 10 mM Tris-HCl pH 7.5, 50 mM NaCl, 1 mM DTT, 4% glycerol, room temperature, 30 min; GST-TFs on glutathione beads, 16-mer random dsDNA library, 0.1% formaldehyde crosslink after washing; high values mean tight binding
Settings in all cases: protein: recombinant; tags: N-terminal GST; dsDNA, one strand shown
ERF = molecular target: T1, ERF (Homo sapiens, UniProt P50548 1-548)
T1 sequence: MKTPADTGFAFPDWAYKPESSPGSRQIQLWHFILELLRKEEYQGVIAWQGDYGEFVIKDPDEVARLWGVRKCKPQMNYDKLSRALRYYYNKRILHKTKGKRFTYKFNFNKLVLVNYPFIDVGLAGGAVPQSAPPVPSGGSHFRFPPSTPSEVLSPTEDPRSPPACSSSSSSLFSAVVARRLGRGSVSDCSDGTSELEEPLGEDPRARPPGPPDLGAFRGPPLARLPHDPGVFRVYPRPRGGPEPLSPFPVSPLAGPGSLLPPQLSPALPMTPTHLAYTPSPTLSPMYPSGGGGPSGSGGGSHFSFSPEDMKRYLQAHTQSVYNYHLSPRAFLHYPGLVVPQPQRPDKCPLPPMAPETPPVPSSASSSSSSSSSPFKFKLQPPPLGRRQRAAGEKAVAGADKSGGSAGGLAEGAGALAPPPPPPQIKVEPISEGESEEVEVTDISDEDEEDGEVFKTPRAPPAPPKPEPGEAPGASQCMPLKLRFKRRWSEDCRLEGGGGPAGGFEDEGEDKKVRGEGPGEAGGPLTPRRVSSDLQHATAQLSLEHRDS
How it was run: (§1)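 Beads coated with glutathione captured GST-fused human transcription factors that had been expressed in yeast, and the factors were then given DNA barcodes and pooled with a tag-only sample. The pools were incubated with 200 nmole of a random double-stranded 16-mer DNA library in Tris/NaCl/DTT/glycerol buffer for 30 min at room temperature, washed, crosslinked with 0.1% formaldehyde and proximity-ligated with BsaI/T4 ligase at 37 °C for 1 h. PCR amplification and Illumina NextSeq500 sequencing came last. Binding signal is each hexamer's read frequency for a factor divided by its frequency for the tag-only sample.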

ETV3L = molecular target: T2, ETV3L (Homo sapiens, UniProt Q6ZN32 1-361)
T2 sequence: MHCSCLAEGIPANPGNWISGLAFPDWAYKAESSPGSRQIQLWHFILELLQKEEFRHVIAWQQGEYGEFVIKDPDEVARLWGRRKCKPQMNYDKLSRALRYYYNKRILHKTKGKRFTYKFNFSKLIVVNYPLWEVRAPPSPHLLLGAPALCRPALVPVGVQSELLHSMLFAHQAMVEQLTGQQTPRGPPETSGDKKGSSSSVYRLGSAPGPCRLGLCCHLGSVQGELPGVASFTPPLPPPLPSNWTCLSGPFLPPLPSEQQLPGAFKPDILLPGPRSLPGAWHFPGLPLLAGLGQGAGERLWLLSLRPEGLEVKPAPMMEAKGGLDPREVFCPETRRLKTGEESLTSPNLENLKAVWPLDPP
How it was run: as §1

ETS2 = molecular target: T3, ETS2 (Homo sapiens, UniProt P15036 1-469)
T3 sequence: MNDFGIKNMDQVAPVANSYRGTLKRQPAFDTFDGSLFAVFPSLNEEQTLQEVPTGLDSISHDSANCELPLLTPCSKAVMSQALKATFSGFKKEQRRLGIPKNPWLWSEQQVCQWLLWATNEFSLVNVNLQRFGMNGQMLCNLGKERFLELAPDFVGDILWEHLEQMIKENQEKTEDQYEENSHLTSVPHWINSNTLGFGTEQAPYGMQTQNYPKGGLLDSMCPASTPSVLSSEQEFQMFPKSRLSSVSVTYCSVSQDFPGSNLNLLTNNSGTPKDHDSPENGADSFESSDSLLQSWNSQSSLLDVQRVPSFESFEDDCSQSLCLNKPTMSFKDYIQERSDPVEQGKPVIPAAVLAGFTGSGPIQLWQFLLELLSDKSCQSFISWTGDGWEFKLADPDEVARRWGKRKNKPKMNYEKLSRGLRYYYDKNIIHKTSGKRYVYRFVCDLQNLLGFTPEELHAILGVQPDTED
How it was run: as §1

SPDEF = molecular target: T4, SPDEF (Homo sapiens, UniProt O95238 1-335)
T4 sequence: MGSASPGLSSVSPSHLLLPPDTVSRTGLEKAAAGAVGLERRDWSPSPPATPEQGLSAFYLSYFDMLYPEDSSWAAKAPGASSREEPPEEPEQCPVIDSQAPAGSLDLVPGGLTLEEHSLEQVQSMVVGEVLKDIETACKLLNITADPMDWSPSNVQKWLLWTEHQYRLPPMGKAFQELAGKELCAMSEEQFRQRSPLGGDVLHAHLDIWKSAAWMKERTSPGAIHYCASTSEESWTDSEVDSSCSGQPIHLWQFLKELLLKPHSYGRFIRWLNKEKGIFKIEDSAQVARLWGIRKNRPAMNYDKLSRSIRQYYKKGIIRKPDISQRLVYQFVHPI
How it was run: as §1

ETV7 = molecular target: T5, ETV7 (Homo sapiens, UniProt Q9Y603 1-341)
T5 sequence: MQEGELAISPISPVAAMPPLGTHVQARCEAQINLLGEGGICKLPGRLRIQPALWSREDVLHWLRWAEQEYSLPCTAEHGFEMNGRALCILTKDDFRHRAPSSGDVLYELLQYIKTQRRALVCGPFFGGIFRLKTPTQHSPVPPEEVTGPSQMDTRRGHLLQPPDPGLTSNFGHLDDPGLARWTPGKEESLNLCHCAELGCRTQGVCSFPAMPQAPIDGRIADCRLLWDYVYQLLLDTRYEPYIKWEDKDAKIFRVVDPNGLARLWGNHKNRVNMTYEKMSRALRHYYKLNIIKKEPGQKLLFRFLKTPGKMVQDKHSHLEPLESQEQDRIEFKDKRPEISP
How it was run: as §1

ELF5 = molecular target: T6, ELF5 (Homo sapiens, UniProt Q9UKW6-2 1-255)
T6 sequence: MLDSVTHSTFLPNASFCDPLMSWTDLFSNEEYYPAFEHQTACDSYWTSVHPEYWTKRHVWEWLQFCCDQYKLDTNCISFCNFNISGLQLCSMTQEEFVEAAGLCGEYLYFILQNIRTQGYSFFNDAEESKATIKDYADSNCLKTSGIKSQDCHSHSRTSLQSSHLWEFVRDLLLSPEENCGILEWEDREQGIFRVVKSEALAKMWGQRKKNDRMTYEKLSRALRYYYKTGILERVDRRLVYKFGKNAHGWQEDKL
How it was run: as §1

ETV3 = molecular target: T7, ETV3 (Homo sapiens, UniProt P41162-2 1-143)
T7 sequence: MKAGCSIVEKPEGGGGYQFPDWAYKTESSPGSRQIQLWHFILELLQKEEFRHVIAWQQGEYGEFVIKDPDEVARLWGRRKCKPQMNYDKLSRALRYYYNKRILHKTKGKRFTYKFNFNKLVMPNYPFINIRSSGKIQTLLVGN
How it was run: as §1

ETV6 = ETV6 (Homo sapiens, UniProt P41212 1-452)
Chain of ETV6 (P41212 whole entry): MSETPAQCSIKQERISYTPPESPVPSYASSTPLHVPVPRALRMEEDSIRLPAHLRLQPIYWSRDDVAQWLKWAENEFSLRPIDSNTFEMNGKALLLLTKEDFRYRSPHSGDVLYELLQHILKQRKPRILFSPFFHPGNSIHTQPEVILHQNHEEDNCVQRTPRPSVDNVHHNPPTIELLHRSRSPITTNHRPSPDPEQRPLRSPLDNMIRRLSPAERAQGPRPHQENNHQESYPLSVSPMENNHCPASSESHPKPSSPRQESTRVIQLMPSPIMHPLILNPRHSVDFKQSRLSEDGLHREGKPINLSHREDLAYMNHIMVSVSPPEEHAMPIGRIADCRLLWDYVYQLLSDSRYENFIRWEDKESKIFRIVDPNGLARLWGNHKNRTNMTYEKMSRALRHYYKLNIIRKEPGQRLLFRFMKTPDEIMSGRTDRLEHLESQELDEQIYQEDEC
How it was run: as §1

| Sequence | binding signal (ERF) | binding signal (ETV3L) | binding signal (ETS2) | binding signal (SPDEF) | binding signal (ETV7) | binding signal (ELF5) | binding signal (ETV3) | binding signal (ETV6) |
| --- | --- | --- | --- | --- | --- | --- | --- | --- |
| AACCTG | 1.17 fold enrichment (6-mer frequency, TF over GST control) | 1.08 fold enrichment (6-mer frequency, TF over GST control) | 1.27 fold enrichment (6-mer frequency, TF over GST control) | 1.13 fold enrichment (6-mer frequency, TF over GST control) | 1.21 fold enrichment (6-mer frequency, TF over GST control) | 1.16 fold enrichment (6-mer frequency, TF over GST control) | 1.2 fold enrichment (6-mer frequency, TF over GST control) | 1.14 fold enrichment (6-mer frequency, TF over GST control) |
| CTGAAA | 1.09 fold enrichment (6-mer frequency, TF over GST control) | 1.1 fold enrichment (6-mer frequency, TF over GST control) | 1.19 fold enrichment (6-mer frequency, TF over GST control) | 1.16 fold enrichment (6-mer frequency, TF over GST control) | 1.12 fold enrichment (6-mer frequency, TF over GST control) | 1.09 fold enrichment (6-mer frequency, TF over GST control) | 1.17 fold enrichment (6-mer frequency, TF over GST control) | 1.16 fold enrichment (6-mer frequency, TF over GST control) |
| TACTCC | 1.34 fold enrichment (6-mer frequency, TF over GST control) | 1.26 fold enrichment (6-mer frequency, TF over GST control) | 1.37 fold enrichment (6-mer frequency, TF over GST control) | 1.29 fold enrichment (6-mer frequency, TF over GST control) | 1.21 fold enrichment (6-mer frequency, TF over GST control) | 1.15 fold enrichment (6-mer frequency, TF over GST control) | 1.33 fold enrichment (6-mer frequency, TF over GST control) | 1.23 fold enrichment (6-mer frequency, TF over GST control) |
| ATGTCT | 1.38 fold enrichment (6-mer frequency, TF over GST control) | 1.27 fold enrichment (6-mer frequency, TF over GST control) | 1.28 fold enrichment (6-mer frequency, TF over GST control) | 1.26 fold enrichment (6-mer frequency, TF over GST control) | 1.12 fold enrichment (6-mer frequency, TF over GST control) | 1.35 fold enrichment (6-mer frequency, TF over GST control) | 1.26 fold enrichment (6-mer frequency, TF over GST control) | 1.23 fold enrichment (6-mer frequency, TF over GST control) |
| CGTAAT | 1.24 fold enrichment (6-mer frequency, TF over GST control) | 1.25 fold enrichment (6-mer frequency, TF over GST control) | 1.14 fold enrichment (6-mer frequency, TF over GST control) | 1.19 fold enrichment (6-mer frequency, TF over GST control) | 1.19 fold enrichment (6-mer frequency, TF over GST control) | 1.2 fold enrichment (6-mer frequency, TF over GST control) | 1.19 fold enrichment (6-mer frequency, TF over GST control) | 1.2 fold enrichment (6-mer frequency, TF over GST control) |
| TCGCTT | 1.21 fold enrichment (6-mer frequency, TF over GST control) | 1.24 fold enrichment (6-mer frequency, TF over GST control) | 1.34 fold enrichment (6-mer frequency, TF over GST control) | 1.18 fold enrichment (6-mer frequency, TF over GST control) | 1.29 fold enrichment (6-mer frequency, TF over GST control) | 1.21 fold enrichment (6-mer frequency, TF over GST control) | 1.24 fold enrichment (6-mer frequency, TF over GST control) | 1.22 fold enrichment (6-mer frequency, TF over GST control) |
| ATGGCA | 1.23 fold enrichment (6-mer frequency, TF over GST control) | 1.2 fold enrichment (6-mer frequency, TF over GST control) | 1.15 fold enrichment (6-mer frequency, TF over GST control) | 1.1 fold enrichment (6-mer frequency, TF over GST control) | 1.24 fold enrichment (6-mer frequency, TF over GST control) | 1.26 fold enrichment (6-mer frequency, TF over GST control) | 1.3 fold enrichment (6-mer frequency, TF over GST control) | 1.28 fold enrichment (6-mer frequency, TF over GST control) |
| ACATTT | 1.54 fold enrichment (6-mer frequency, TF over GST control) | 1.49 fold enrichment (6-mer frequency, TF over GST control) | 1.42 fold enrichment (6-mer frequency, TF over GST control) | 1.41 fold enrichment (6-mer frequency, TF over GST control) | 1.46 fold enrichment (6-mer frequency, TF over GST control) | 1.59 fold enrichment (6-mer frequency, TF over GST control) | 1.56 fold enrichment (6-mer frequency, TF over GST control) | 1.56 fold enrichment (6-mer frequency, TF over GST control) |
| TACGAA | 1.28 fold enrichment (6-mer frequency, TF over GST control) | 1.27 fold enrichment (6-mer frequency, TF over GST control) | 1.18 fold enrichment (6-mer frequency, TF over GST control) | 1.18 fold enrichment (6-mer frequency, TF over GST control) | 1.31 fold enrichment (6-mer frequency, TF over GST control) | 1.2 fold enrichment (6-mer frequency, TF over GST control) | 1.19 fold enrichment (6-mer frequency, TF over GST control) | 1.18 fold enrichment (6-mer frequency, TF over GST control) |
